# Data from PubChem BioAssay.
# Active and inactive are the calls of the source. Unless noted, no rule for the calls is given here.
# Columns and labels:
# [1] = tested on: Wnt5a (protein binding on small-molecule microarray); assay: Wnt5a binders on small-molecule microarray, primary screen, biophysical, 635/667 nm fluorescence (AID 1142); conditions: 635 nm fluorescence, higher = more signal;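 also: fluorescence read at 667 nm with signal to noise per printed feature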
# [2] = cell viability in Huh7 cells, primary screen, cytotoxicity control for HCV replication inhibitor project, CellTiter-Glo luminescence, basal, 48 h (AID 1143); conditions: Huh7 HCV replicon, higher = more signal, called active from +8 up or from −8 down;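 also: Huh7 hepatoma cells carrying a hepatitis C replication reporter with no stimulus; test concentration not given here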
# [3] = P. aeruginosa biofilm formation inhibitors, primary screen, PAO1 strain, BacTiter-Glo luminescence, LB-PBS (AID 1144); conditions: 12 h, higher = more signal
# [4] = CREB reporter modulators without forskolin, primary screen, cell-based, PC12, CRE-LacZ reporter, unstimulated (AID 1145); conditions: no forskolin, luminescence, 4.5 h, higher = more signal, called active from +8 up or from −8 down
# [5] = CREB reporter modulators under forskolin, primary screen, cell-based, PC12, CRE-LacZ reporter, forskolin-stimulated (AID 1146); conditions: luminescence, 4.5 h, higher = more signal, called active from +8 up or from −8 down;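 also: PC12 cells with 6xCRE LacZ reporter stimulated by forskolin 10 µM; beta-galactosidase reporter signal reflecting CREB driven transcription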
# [6] = target: Streptavidin (Streptomyces avidinii) (UniProt P22629); assay: streptavidin binders on small-molecule microarray, primary screen, artefact control for SMM compound annotation, biophysical, 635/667 nm fluorescence (AID 1147); conditions: streptavidin binding, higher = more signal;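 also: signal reflects streptavidin binding to arrayed compounds as a control protein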
# Chain of Streptavidin (Streptomyces avidinii) (P22629 whole entry, looked up): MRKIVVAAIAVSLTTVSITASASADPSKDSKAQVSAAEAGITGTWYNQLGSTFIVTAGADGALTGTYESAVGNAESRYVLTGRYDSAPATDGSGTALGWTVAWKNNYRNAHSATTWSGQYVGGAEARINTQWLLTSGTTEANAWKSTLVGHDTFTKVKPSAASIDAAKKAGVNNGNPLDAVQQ
# [7] = small-molecule binders of probe aInhba, primary screen, biochemical, small-molecule microarray, 635/667 nm fluorescence (AID 1148); conditions: higher = more signal;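 also: score merges 667nm spot fluorescence with signal-to-noise for antibody binding to printed compounds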
# Torsin-1A (Homo sapiens) [8] = target: Torsin-1A (Homo sapiens) (UniProt O14656); assay: torsin A binders from cell lysate, primary screen, small-molecule microarray, wild-type, 635/667 nm (AID 1149); conditions: COS7 hTOR1A-WT lysate, 635 nm fluorescence, higher = more signal
# Chain of Torsin-1A (Homo sapiens) (O14656 whole entry, looked up): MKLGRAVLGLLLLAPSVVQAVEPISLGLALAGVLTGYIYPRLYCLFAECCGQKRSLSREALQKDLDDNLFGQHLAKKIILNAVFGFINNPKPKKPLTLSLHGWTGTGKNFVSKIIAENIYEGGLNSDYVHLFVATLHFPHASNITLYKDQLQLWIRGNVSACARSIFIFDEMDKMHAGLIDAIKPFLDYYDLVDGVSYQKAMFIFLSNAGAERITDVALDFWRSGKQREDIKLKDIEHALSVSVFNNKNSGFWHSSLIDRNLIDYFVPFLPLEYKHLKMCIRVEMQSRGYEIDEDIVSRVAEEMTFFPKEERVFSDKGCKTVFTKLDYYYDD
# Torsin-1A (Homo sapiens) [9] = target: Torsin-1A (Homo sapiens) (UniProt O14656); assay: small-molecule binders of mutant TOR1A in lysate, primary screen, cell lysate, small-molecule microarray, COS7 lysate, 635/667 nm fluorescence (AID 1150); conditions: COS7 hTOR1A mutant lysate, 635 nm fluorescence, higher = more signal;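 also: score pools 667 nm emission and signal to noise measuring lysate protein binding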
# [10] = tested on: Sonic hedgehog protein (Shh); assay: small-molecule binders of Shh protein, primary screen, biochemical, small-molecule microarray, 635/667 nm fluorescence (AID 1151); conditions: small-molecule microarray binding, 635 nm fluorescence; higher = more signal;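 also: Shh protein binding to compounds spotted on small-molecule microarray slides; score combines spot fluorescence intensity with signal-to-noise across triplicate slides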
# [11] = E. coli DRC41 culture turbidity changes, primary screen, E. coli filamentation inducer project, strain DRC41, OD650, 48 h (AID 1152);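 also: E. coli MC1000 strain DRC41 lacking acrAB efflux pump and sulA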; conditions: E. coli DRC41 (acrAB sulA), higher = more signal, called active from +8 up or from −8 down
# [12] = small-molecule binders of probe aLefty1, primary screen, biochemical, small-molecule microarray, 635/667 nm fluorescence (AID 1153); conditions: higher = more signal;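 also: score merges spot fluorescence with signal-to-noise ratio from the scanned slide images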
# [13] = PSAC antagonists in infected red cells, primary screen, cell-based, P. falciparum Indochina, OD700, 1 h (AID 1154); conditions: P. falciparum Indochina infected RBC osmotic lysis, higher = more signal, called active from +8 up or from −8 down
# [14] = PSAC antagonists in infected red cells, primary screen, cell-based, P. falciparum Indochina, OD700, 2 h (AID 1155);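 also: lysis reports solute entry through the parasite surface anion channel PSAC; channel blockers reduce lysis of infected cells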; conditions: P. falciparum Indochina infected erythrocytes, osmotic lysis OD700; higher = more signal, called active from +8 up or from −8 down
# [15] = osmotic lysis modulators in infected erythrocytes, primary screen, PSAC antagonist project, cell-based, P. falciparum Indochina, OD700, 3 h (AID 1156); conditions: higher = more signal, called active from +8 up or from −8 down
# [16] = PSAC antagonists in infected red cells, primary screen, cell-based, P. falciparum Indochina, OD700, 18 h (AID 1157); conditions: P. falciparum Indochina infected erythrocytes, osmotic lysis OD700, 18 h; higher = more signal, called active from +8 up or from −8 down
# [17] = modulators of S6 phosphorylation in cells, primary screen, cell-based, A549, cytoblot, luminescence, serum-stimulated (AID 1158); conditions: A549 phospho-S6 cytoblot, 5 h, higher = more signal;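 also: serum-stimulated A549 lung adenocarcinoma cells; signal is phosphorylated S6 detected by cytoblot immunostaining with HRP secondary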
# [18] = target: NADPH oxidase 2 (Homo sapiens) (UniProt P04839); assay: NOX2-dependent H2O2 signal modulators, primary screen, NOX inhibitor project, cell-based, HEK293-NOX2, PMA-stimulated, Amplex Red fluorescence (AID 1159); conditions: 45 min, higher = more signal, called active from +8 up or from −8 down; also: test concentration not given here
# Chain of NADPH oxidase 2 (Homo sapiens) (P04839 whole entry, looked up): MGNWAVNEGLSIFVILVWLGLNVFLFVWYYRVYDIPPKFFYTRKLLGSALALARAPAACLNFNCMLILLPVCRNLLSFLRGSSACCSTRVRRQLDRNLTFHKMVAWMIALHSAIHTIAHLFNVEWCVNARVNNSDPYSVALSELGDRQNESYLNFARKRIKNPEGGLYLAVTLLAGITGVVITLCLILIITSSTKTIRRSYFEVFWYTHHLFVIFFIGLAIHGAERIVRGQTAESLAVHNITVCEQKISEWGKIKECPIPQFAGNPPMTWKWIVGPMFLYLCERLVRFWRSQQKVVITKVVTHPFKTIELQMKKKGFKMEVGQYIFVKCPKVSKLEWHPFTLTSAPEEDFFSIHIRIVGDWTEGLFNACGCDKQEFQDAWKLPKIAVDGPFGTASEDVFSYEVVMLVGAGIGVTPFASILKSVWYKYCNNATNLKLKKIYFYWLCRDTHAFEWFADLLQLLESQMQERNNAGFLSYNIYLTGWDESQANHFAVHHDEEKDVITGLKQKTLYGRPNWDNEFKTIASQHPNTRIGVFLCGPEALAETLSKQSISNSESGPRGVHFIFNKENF
# [19] = target: NADPH oxidase 4 (Homo sapiens) (UniProt Q9NPH5); assay: NOX4-dependent H2O2 signal modulators, primary screen, NOX inhibitor project, cell-based, HEK293-NOX4, tetracycline-induced, Amplex Red fluorescence (AID 1160); conditions: 45 min, higher = more signal, called active from +8 up or from −8 down
# Chain of NADPH oxidase 4 (Homo sapiens) (Q9NPH5 whole entry, looked up): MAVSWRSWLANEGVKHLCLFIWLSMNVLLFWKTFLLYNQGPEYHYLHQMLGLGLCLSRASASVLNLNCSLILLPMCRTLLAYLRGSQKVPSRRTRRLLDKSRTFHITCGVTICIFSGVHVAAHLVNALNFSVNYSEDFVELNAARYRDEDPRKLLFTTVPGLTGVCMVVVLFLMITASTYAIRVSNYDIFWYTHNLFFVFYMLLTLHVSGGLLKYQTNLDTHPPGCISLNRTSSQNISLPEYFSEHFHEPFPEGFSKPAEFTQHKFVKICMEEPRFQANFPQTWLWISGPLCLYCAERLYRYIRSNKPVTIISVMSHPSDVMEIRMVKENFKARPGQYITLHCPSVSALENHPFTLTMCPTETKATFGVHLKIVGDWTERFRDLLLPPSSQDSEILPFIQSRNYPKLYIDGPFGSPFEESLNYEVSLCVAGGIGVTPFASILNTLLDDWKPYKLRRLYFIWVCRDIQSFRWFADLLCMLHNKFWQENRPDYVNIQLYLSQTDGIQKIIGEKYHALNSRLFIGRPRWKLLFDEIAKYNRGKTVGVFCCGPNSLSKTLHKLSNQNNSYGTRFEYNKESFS
# [20] = target: NADPH oxidase 5 (Homo sapiens) (UniProt Q96PH1); assay: NOX5-dependent H2O2 signal modulators, primary screen, NOX inhibitor project, cell-based, HEK293-NOX5, Amplex Red fluorescence (AID 1161); conditions: HEK293-NOX5, ionomycin, 45 min, higher = more signal
# Chain of NADPH oxidase 5 (Homo sapiens) (Q96PH1 whole entry, looked up): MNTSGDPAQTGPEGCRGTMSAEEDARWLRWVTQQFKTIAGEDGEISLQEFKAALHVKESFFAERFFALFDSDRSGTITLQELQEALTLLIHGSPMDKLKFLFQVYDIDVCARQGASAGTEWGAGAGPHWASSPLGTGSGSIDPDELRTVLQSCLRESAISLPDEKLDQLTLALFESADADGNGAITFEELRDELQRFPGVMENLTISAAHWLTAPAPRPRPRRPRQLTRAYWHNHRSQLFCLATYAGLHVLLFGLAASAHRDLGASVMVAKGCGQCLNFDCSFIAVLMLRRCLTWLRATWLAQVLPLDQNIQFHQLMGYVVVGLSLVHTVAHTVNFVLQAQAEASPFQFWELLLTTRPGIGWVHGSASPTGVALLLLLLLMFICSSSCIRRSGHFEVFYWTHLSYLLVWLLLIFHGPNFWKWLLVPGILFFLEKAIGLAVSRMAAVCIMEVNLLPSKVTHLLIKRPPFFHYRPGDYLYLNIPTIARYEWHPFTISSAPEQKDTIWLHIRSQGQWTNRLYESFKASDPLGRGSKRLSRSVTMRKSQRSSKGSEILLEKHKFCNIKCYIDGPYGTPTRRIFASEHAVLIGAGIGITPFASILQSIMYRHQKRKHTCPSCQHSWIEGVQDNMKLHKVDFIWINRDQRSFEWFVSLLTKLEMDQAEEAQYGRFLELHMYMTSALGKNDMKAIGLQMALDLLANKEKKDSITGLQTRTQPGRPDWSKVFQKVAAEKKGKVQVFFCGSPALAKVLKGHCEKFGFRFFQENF
Structure (SMILES),composite z-score [1],z-score [2],z-score [3],z-score [4],z-score [5],composite z-score [6],composite z-score [7],composite z-score (Torsin-1A (Homo sapiens) [8]),composite z-score (Torsin-1A (Homo sapiens) [9]),composite z-score [10],z-score [11],composite z-score [12],z-score [13],z-score [14],z-score [15],z-score [16],z-score [17],z-score [18],z-score [19],z-score [20]
[N-]=[N+]=NCc1ccccc1[C@@H]1OC(c2ccc(OCCCO)cc2)=N[C@]1(CCS(=O)(=O)c1ccccc1)C(=O)NCCN1CCOCC1,0.808,-0.31 (inactive),-0.174 (inactive),1.24 (inactive),-1.16 (inactive),0.81,0.285,2.1,1.9,0.615,0.36 (inactive),0.461,24 (active),6.42 (inactive),0.854 (inactive),0.763 (inactive),-0.291,0.961 (inactive),1.92 (inactive),2.34
[N-]=[N+]=NCc1ccccc1C[C@]1(C(=O)O)N=C(c2ccc(OCCCO)cc2)O[C@H]1c1ccccc1N=[N+]=[N-],0.92,-2.37 (inactive),-2.08 (inactive),0.218 (inactive),0.987 (inactive),0.954,0.199,2.01,1.39,0.237,0.23 (inactive),0.396,36.3 (active),33.8 (active),4.02 (inactive),10 (active),0.468,-2.14 (inactive),0.705 (inactive),-1.92
CCCCN1CC=CC23O[C@@H]4/C=C\CCC(C)OC(=O)C4[C@H]2C(=O)N(CCCCCO)[C@@H]3C1=O (stereo not given in full),-0.612,0.0396 (inactive),-0.398 (inactive),0.191 (inactive),-0.0864 (inactive),-1.24,-0.246,-1.6,-1.78,-0.0223,0.119 (inactive),-0.147,1.03 (inactive),-0.0101 (inactive),-0.0712 (inactive),0.406 (inactive),0.002,0.395 (inactive),-0.022 (inactive),1.21
O=C1O[C@H](c2ccccc2)[C@H](c2ccccc2)N2[C@H]1[C@@H](C(=O)Nc1nc3ccccc3s1)[C@]1(C(=O)Nc3ccc(C#CC4(O)CCCCCC4)cc31)[C@H]2c1ccc(OCCO)cc1,0.248,-1.04 (inactive),-1.88 (inactive),-0.402 (inactive),0.858 (inactive),1.18,0.284,0.401,1.01,1.68,-0.558 (inactive),0.338,3.28 (inactive),1.58 (inactive),0.501 (inactive),1.67 (inactive),-0.239,0.286 (inactive),0.11 (inactive),-0.0468
COc1ccc([Si](C)(C)[C@H]2[C@H](CC(=O)N3Cc4ccccc4C[C@H]3CO)O[C@@]3(C(=O)N(Cc4ccc(N5CCC5=O)cc4)c4ccccc43)[C@@H]2C)cc1,0.66,-6.48 (inactive),0.522 (inactive),0.656 (inactive),-0.317 (inactive),0.679,0.256,1.27,0.574,1.85,0.97 (inactive),0.874,6.86 (inactive),1.45 (inactive),1.46 (inactive),1.11 (inactive),0.414,-0.241 (inactive),0.465 (inactive),-1.64
O=C(NCc1ccccc1)[C@@]1(CCS(=O)(=O)c2ccccc2)N=C(c2ccc(OCCCO)cc2)O[C@H]1c1ccccc1,0.794,-2.09 (inactive),-0.847 (inactive),-0.435 (inactive),-0.516 (inactive),1.8,0.212,1.35,1.16,-0.756,1.06 (inactive),0.351,26.4 (active),10.4 (active),0.559 (inactive),1.99 (inactive),0.0734,-0.321 (inactive),1.35 (inactive),1.33
COC(=O)[C@@]1(Cc2ccc(OC)cc2)[C@H]2c3cc(C(=O)N(C)C)n(CCN4CNCC4=O)c3C[C@H]2CN1C(=O)c1ccccc1,0.0523,-0.582 (inactive),0.726 (inactive),-0.754 (inactive),-0.403 (inactive),0.494,-0.0736,-0.322,-0.502,-2.07,-1.1 (inactive),0.249,0.143 (inactive),-0.954 (inactive),-0.163 (inactive),-2.05 (inactive),0.963,0.821 (inactive),2.29 (inactive),0.453
COc1ccc([Si](C)(C)[C@H]2[C@H](CCO)O[C@@]3(C(=O)N(Cc4ccc(N5C(=O)COc6ccccc65)cc4)c4ccccc43)[C@@H]2C)cc1,-0.516,-6.62 (inactive),-1.32 (inactive),-0.766 (inactive),-0.706 (inactive),-0.314,-0.128,-1.06,-0.89,-0.15,-0.609 (inactive),-0.0094,5 (inactive),2.39 (inactive),-0.645 (inactive),1.41 (inactive),0.328,-0.916 (inactive),1.3 (inactive),2
